# The full list was thinned out, with hits kept by preference.
# GIRK2 activator: activators of NPY4-receptor-primed GIRK2 channels, summary, cell-based, HEK293, thallium flux; 34,000 tested, under 10 active; G protein-activated inward rectifier potassium channel 2 (Homo sapiens), P48051; HEK293 GIRK2/NPY4 cells, thallium flux fluorescence; AID 1259324, 2017; activation (% efficacy), % for hits at 37.5 µM;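 active = primary screen hit, no activity in plain HEK293 cells, and in GIRK2-only cells above 5% efficacy rising with concentration; inactive = the rest, including fluorescent compounds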;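 also: efficacy is normalized control-subtracted fluorescence 15 s after thallium addition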
# Target sequence (P48051 whole entry, looked up): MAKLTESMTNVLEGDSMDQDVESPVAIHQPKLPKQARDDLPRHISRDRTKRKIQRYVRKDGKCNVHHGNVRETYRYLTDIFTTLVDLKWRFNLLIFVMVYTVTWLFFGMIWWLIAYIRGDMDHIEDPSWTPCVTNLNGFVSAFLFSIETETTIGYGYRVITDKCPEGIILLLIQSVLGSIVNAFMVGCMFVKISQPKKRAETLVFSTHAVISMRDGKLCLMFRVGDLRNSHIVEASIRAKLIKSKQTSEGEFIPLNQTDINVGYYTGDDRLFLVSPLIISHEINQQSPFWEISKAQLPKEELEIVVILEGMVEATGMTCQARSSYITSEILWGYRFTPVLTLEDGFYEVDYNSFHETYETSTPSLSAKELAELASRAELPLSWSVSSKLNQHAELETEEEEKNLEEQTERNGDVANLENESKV
# GluA2 TARP mod: modulators of GluA2-stargazin AMPA receptor complexes, primary screen, cell-based, membrane potential dye; HEK293 GluA2+stargazin, membrane potential dye (FDSS), glutamate EC50; hits were called plate by plate, in both directions; AID 1259245, 2017; Voltage-dependent calcium channel gamma-2 subunit (Mus musculus) + Glutamate receptor 2 …; actives 3.5% (n = 40,000); calls only at 30 µM;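 active = any of four per-well response measures lying three or more SD from its plate-wide compound average, in either direction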
# An asterisk follows results filed as active; i = inactive; / = not tested or not shown; + = active, no number; [ ] = remark or other dose.
SMILES,GIRK2 activator,GluA2 TARP mod
COc1ccccc1NC(=O)N1CCC(CNS(=O)(=O)c2ccc(Cl)s2)CC1,i,i
Cc1sc(NC(=O)c2cccc(SC(C)C)c2)c(C#N)c1C,/,i
CCn1c(SCC(=O)Nc2cccc(C)c2)nnc1-c1cn(C)nc1OC,i,i
O=C(NCCCn1nc(-c2ccccc2)ccc1=O)NC1CCCCC1,/,i
CC(=O)Nc1ccc(S(=O)(=O)Nc2ccc(CC(=O)N3CCOCC3)cc2)c(C)c1,i,i
CCOC(=O)C(=O)N1CCN(c2nccn2-c2ccc(C)cc2)CC1,i,/
Cc1ccc(-c2ccc(=O)n(CCCNC(=O)Cc3ccccc3Cl)n2)cc1,i,i
COc1ccccc1C(=O)Nc1nnc(-c2ccc(Br)s2)o1,i,/
Cc1ccc(NC(=O)C(=O)NCC2CCCO2)cc1N1CCCC1=O (stereo not given),i,i
C/C(Cl)=C\Cn1c(NCc2ccco2)nc2c1c(=O)n(C)c(=O)n2C,/,i
Cc1cc(C)n(CCNC(=O)Cn2c(-c3cnccn3)nc3ccccc32)n1,i,i
O=C(CSc1ncc(S(=O)(=O)c2ccc(Br)cc2)c(=O)[nH]1)Nc1ccccc1F,/,+
COc1ccc(S(=O)(=O)NCC2CCN(C3CCCC3)CC2)cc1OC,i,i
COc1cc(-c2ccc(SCC(=O)NCc3ccc(F)cc3)nn2)cc(OC)c1OC,i,i
O=C(NCCn1ncc2c(=O)n(Cc3ccccc3F)cnc21)C1CCCCC1,i,i
Cc1nc(NCC2CCCO2)nc(NC2CCCCC2)c1[N+](=O)[O-] (stereo not given),i,+
COc1ccccc1N1CC(C)Cn2c1nc1c2c(=O)n(Cc2cccc(C)c2)c(=O)n1C (stereo not given),/,i
Cc1ccc(CSc2nc(CC(=O)NCCC3=CCCCC3)cs2)cc1,i,+
Cc1cccc(-c2ccc(/C=C3\C(=O)SC(=S)N3CCCC(=O)O)o2)c1,i,+
CCCCOc1ccc(NC(=O)NCC2CCN(C(=O)Nc3ccccc3OC)CC2)cc1,i,i
CCN1CC(c2nc3ccccc3n2Cc2c(Cl)cccc2Cl)CC1=O (stereo not given),/,+
CC(C)OCCCNc1nc2c(c(=O)n(C)c(=O)n2C)n1CC(O)COc1ccccc1 (stereo not given),/,i
O=c1ccc(-c2ccccc2)nn1CCCNS(=O)(=O)c1ccc2c(c1)CCCC2,i,+
CCOc1ccc(-n2nnnc2CN2CCN(C(=O)c3ccco3)CC2)cc1,i,i
COC(=O)CSc1ncnc2c1nnn2C,i,i
SMILES,GIRK2 activator,GluA2 TARP mod
COc1ccc(N(CC(O)CNCC(=O)O)S(=O)(=O)c2ccc(C)cc2)cc1 (stereo not given),i,i
O=C(Nc1ccc2c(c1)N(C(=O)c1cccs1)CC2)c1ccc(F)c(F)c1,i,/
COC(=O)c1ccc2c(=O)n(CCC(=O)N3CCC(Cc4ccccc4)CC3)c(=S)[nH]c2c1,i,i
CCc1ccc(NCc2cc3ccc(OC)cc3n(CC(=O)Nc3ccccc3F)c2=O)cc1,/,i
COc1ccc(Nc2cc(C)nc(NCCNC(=O)c3cnccn3)n2)cc1,i,+
O=C(CSc1n[nH]c(=O)c2cc(-c3ccco3)nn12)NC1CCCCC1,i,i
COc1ccc2nc(N(CCN3CCOCC3)C(=O)c3ccc([N+](=O)[O-])cc3)sc2c1,/,i
O=C(Nc1nnc(-c2ccc(Br)s2)o1)c1ccc(Cl)s1,i,+
Cc1cc(C)c2c(n1)sc1c(=O)n(CC(=O)Nc3ccc(Cl)cc3)cnc12,i,i
COc1ccc(C(=O)Nc2nnc(-c3cc(C)nn3C)o2)cc1OC,i,/
CCNC(=O)CSc1nc(-c2ccccc2)c(NC(=O)COc2ccccc2C)s1,i,i
CSc1ccccc1NC(=O)C(=O)NCC1(c2cccs2)CCCC1,i,/
CCOc1ccc2ccccc2c1C(=O)NCC(O)c1ccc(C(F)(F)F)cc1 (stereo not given),i,/
COc1ccc(OC)c(-c2csc(NC(=O)c3ccc(SC(C)C)cc3)n2)c1,i,i
O=C(c1cccc(S(=O)(=O)N2CCOCC2)c1)N1CCCc2ccccc21,/,i
COc1cc(OC)cc(C(=O)NCC2(c3ccccc3)CCOCC2)c1,i,i
Cc1nc(NCCNC(=O)Nc2cccc(C)c2C)cc(N2CCOCC2)n1,i,/
COc1cc(/C=C2\SC(=S)N(c3ccc4c(c3)OCO4)C2=O)cc(OC)c1OC,/,i
CCc1nc2sc3c(c2c2nncn12)CCC3,i,+
COc1cc(-c2nnc(NC(=O)c3cc(C)n(C)n3)o2)cc(OC)c1OC,i,+
COc1ccc(SCCC(=O)Nc2ccc(F)cc2F)cc1,i,i
CC1=C(C(=O)OC(C)(C)C)C(c2ccccc2F)NC(=O)N1 (stereo not given),/,+
CN(C)S(=O)(=O)c1ccc(C(=O)Nc2ccc(OC(F)(F)F)cc2)o1,i,+
COc1cc(C(=O)NCCn2ncc3c(N4CCOCC4)ncnc32)cc(OC)c1OC,i,i
CCS(=O)(=O)NCC1(c2cccs2)CCOCC1,i,+
SMILES,GIRK2 activator,GluA2 TARP mod
CCC(CC)C(=O)Nc1cc(-c2cn3nc(OC)ccc3n2)ccc1OC,i,/
Cc1ccc(C(CNC(=O)Cc2ccc(SC(C)C)cc2)N2CCOCC2)cc1 (stereo not given),i,i
COc1ccc(S(=O)(=O)/N=C2/C=C(Nc3ccc(C)cc3)C(=O)c3ccccc32)cc1,/,+
COCCn1c(=O)c2c(nc(-n3nc(C)cc3C)n2C)n(C)c1=O,/,+
Cc1ccc(C(C)C)c(OCCCn2c(CCCO)nc3ccccc32)c1,i,i
COc1ccc(CNC(=O)Cn2c(=O)n(CCCCC(=O)NCC(C)C)c(=O)c3ccccc32)cc1,/,i
N#Cc1cccc(C(=O)N2CCC(c3ccsc3)CC2)c1,i,i
Cc1ccccc1NC(=O)CSc1cc(N2CCCC2)ncn1,i,i
CC(=O)c1sc(=Nc2ccccc2Cl)n(CCCN2CCOCC2)c1C,i,+
COc1ccc2nc(-c3ccc(OC)c(NS(=O)(=O)c4ccccc4Cl)c3)cn2n1,i,/
CSCCn1c(=NC(=O)c2ccn(C)n2)sc2cc3c(cc21)OCCO3,i,+
O=C(c1cc(=O)c2ccccc2o1)N(C(=O)N1CCCCC1)c1ccc(Cl)cc1,/,+
CN1CCN(C(CNS(=O)(=O)c2ccc3c(c2)OCCO3)c2cccn2C)CC1 (stereo not given),i,i
CN1C(=O)C(=C2C=C(c3ccccc3)N(Cc3ccco3)C3=C2CCCC3)C(=O)N(C)C1=O,/,+
COc1cc(/C=C2\SC(=S)N(c3cccc(C)c3C)C2=O)ccc1O,/,+
CC1(C)CC(N2COc3ccc4c(=O)c(-c5ccccc5)coc4c3C2)CC(C)(C)N1,i,i
